# Results published in PubChem BioAssay (EPA / NIEHS).
# Records with an inconclusive call do not appear. Calls of active or inactive are those of the source. The calls were made as follows: active = hit-call score of the fitted dose curve at least 0.9, where 1 is the maximum; inconclusive = response in the unintended direction; inactive = score below 0.9.
# Target: PGR (gene 5241) (UniProt P06401)
# Assay: TOX21_PR_BLA_Followup_Antagonist_ratio: Tox21 HEK293 Progesterone Receptor (PR) Antagonism Beta-lactamase Follow-Up Assay, Ratio (AID 2283934)
# Description: TOX21_PR_BLA_Followup is a secondary assay for specificity for the TOX21_PR_BLA_Agonist assay. To differentiate true PR agonists from cytotoxic substances, this follow up assay is multiplexed with a cell viability assay. The compounds were also tested for auto fluorescence that may interfere with the biological target readout resulting in potential false positives and/or negatives. To identify the compounds that stimulate PR signaling, a PR-UAS-bla GripTite cell line i.e. PR-UAS-bla HEK293T (Invitrogen, Carlsbad, CA, USA) containing a beta-lactamase reporter gene under the control of an UAS response element was used to screen Tox21 10K compound library. The cytotoxicity of the Tox21 compound library against the PR-bla cell line was tested in parallel by measuring the cell viability using CellTiter-Glo assay in the same wells. TOX21_PR_BLA_Followup_Antagonist_ratio is an assay readout measuring reporter gene via receptor activity and designed using inducible reporter (beta lactamase induction) detected with GAL4 b-lactamase reporter gene. The signal is derived from the ratio of cleaved (ch2) to uncleaved (ch1) reporter gene substrate used as the measure of target activity.Data from the assay component TOX21_PR_BLA_Followup_Antagonist_ratio was analyzed into 1 assay endpoint. This assay endpoint, TOX21_PR_BLA_Followup_Antagonist_ratio, was analyzed in the positive analysis fitting direction relative to DMSO as the negative control and baseline of activity. Using a type of inducible reporter, measures of receptor for gain-of-signal activity can be used to understand the reporter gene at the pathway-level as they relate to the gene NR3C3. Furthermore, this assay endpoint can be referred to as a primary readout, because this assay has produced multiple assay endpoints where this ratio serves a reporter gene function to understand target activity. To generalize the intended target to other relatable targets, this assay endpoint is annotated to the nuclear receptor intended target family, where the subfamily is steroidal.
# Assay Protocol: PR-UAS-bla HEK293T cells were dispensed at 3,000 cells/4 uL of assay medium containing 2% charcoal stripped FBS per well into black wall/clear-bottom 1536-well plates using a Multidrop Combi (ThermoFisher Scientific, Waltham, MA) dispenser. After the assay plates were incubated at a 37C and 5% CO2 for 6 hr, 23 nL of compounds dissolved in DMSO, positive controls or DMSO only was transferred to the assay plate by a Pintool station (Kalypsys, San Diego, CA), followed by addition of 1 uL (1nM as final concentration) of Promegestone (R5020) in assay medium using a BioRAPTR FRD (Flying Reagent Dispenser, Aurora Discovery, San Diego, CA). The plates were incubated at 37C and 5% CO2 for 16 hr. Then 1 uL of LiveBLAzer B/G FRET substrate was added using a FRD. After the plates were incubated at room temperature for 2 hours, fluorescence intensity was measured by an Envision plate reader (PerkinElmer, Shelton, CT).
# Chain of PGR (gene 5241) (P06401 whole entry, looked up): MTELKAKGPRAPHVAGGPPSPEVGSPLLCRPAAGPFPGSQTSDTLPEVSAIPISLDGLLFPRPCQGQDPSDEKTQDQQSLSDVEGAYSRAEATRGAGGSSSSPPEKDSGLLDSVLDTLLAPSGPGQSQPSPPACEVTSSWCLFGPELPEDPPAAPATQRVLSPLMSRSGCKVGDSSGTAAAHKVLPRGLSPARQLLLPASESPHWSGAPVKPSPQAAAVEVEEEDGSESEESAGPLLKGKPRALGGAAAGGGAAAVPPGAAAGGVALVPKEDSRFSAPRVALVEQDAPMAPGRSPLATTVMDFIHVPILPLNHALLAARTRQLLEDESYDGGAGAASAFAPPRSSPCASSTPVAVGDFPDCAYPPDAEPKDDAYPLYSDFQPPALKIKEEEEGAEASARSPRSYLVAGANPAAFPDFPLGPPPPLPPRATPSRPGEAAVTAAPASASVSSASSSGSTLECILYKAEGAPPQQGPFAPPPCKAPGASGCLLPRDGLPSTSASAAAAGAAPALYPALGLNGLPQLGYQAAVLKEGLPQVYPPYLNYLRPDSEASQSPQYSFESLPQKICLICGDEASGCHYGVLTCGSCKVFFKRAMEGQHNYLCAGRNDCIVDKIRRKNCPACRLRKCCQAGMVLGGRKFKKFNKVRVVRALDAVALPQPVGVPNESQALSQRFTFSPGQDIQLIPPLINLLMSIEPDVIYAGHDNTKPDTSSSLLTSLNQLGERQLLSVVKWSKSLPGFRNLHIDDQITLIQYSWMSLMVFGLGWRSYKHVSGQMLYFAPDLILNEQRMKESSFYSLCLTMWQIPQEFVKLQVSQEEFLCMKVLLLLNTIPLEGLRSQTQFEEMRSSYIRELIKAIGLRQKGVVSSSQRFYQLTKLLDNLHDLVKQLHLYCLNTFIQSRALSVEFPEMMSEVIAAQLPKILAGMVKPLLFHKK
SMILES,outcome,AC50
O=c1c(O)c(-c2ccc(O)c(O)c2)oc2cc(O)cc(O)c12,inactive,
C[C@]12C=CC(=O)C=C1CC[C@@H]1[C@@H]2C(=O)C[C@@]2(C)[C@H]1CC[C@]2(O)C(=O)CO,inactive,
Oc1ccc2c(c1)OC[C@@H](N1CCC(O)(c3ccc(F)cc3)CC1)[C@H]2O,inactive,
CCOc1ccc2c(c1)C(C)=CC(C)(C)N2,inactive,
CCc1c(C(=O)NN2CCCCC2)nn(-c2ccc(Cl)cc2Cl)c1-c1ccc(Br)cc1,,25.5 µM (active)
Oc1ccc2ccccc2c1N=Nc1ccccc1,inactive,

# Tested on: not listed separately
# Assay: TOX21_PR_BLA_Followup_Agonist_viability: Viability Assessment in the Tox21 HEK293 Progesterone Receptor (PR) Agonism Beta-lactamase Follow-Up Assay (AID 2283935);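 also: signal loss means lower viability so actives are cytotoxic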
# In short: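 Cells were plated in medium with 2% charcoal-stripped FBS and rested 6 hr. Compounds in DMSO were then added for 16 hr at 37C, followed by the FRET substrate step and CellTiter-Glo luminescence after 30 min.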
row,SMILES,outcome
1,C[C@]12C=CC(=O)C=C1CC[C@@H]1[C@@H]2C(=O)C[C@@]2(C)[C@H]1CC[C@]2(O)C(=O)CO,inactive
2,Oc1ccc2c(c1)OC[C@@H](N1CCC(O)(c3ccc(F)cc3)CC1)[C@H]2O,inactive
3,CCOc1ccc2c(c1)C(C)=CC(C)(C)N2,inactive
4,CCc1c(C(=O)NN2CCCCC2)nn(-c2ccc(Cl)cc2Cl)c1-c1ccc(Br)cc1,inactive
5,Oc1ccc2ccccc2c1N=Nc1ccccc1,inactive

# Tested on: not listed separately
# Assay: TOX21_PR_BLA_Followup_Antagonist_viability: Viability Assessment in the Tox21 HEK293 Progesterone Receptor (PR) Antagonism Beta-lactamase Follow-Up Assay (AID 2283936);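 also: cells exposed to compound with R5020 agonist for 16 h; hits lower the luminescence signal meaning cytotoxicity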
# In short: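 PR-UAS-bla HEK293T cells in medium with 2% charcoal-stripped FBS were treated with compounds plus R5020 for 16 hr at 37C. After the beta-lactamase read, CellTiter-Glo was added to the same wells and luminescence read after 30 min at room temperature.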
row,SMILES,outcome
1,Oc1ccc2c(c1)OC[C@@H](N1CCC(O)(c3ccc(F)cc3)CC1)[C@H]2O,inactive
2,CCOc1ccc2c(c1)C(C)=CC(C)(C)N2,inactive
3,CCc1c(C(=O)NN2CCCCC2)nn(-c2ccc(Cl)cc2Cl)c1-c1ccc(Br)cc1,inactive
4,Oc1ccc2ccccc2c1N=Nc1ccccc1,inactive

# Target: PGR (gene 5241) (UniProt P06401)
# Assay: TOX21_PR_LUC_Followup_Antagonist: Tox21 HEK293 Progesterone Receptor (PR) Antagonism Luciferase Follow-Up Assay (AID 2283938);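 also: curve fitted upward as signal gain over DMSO baseline despite antagonist label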
# In short: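 Luminescence from ONE-Glo was measured 30 min after reagent addition, following 16 h exposure of HEK293-PR-A-luc cells (3,000/well, plated 5 h earlier) to DMSO-dissolved compounds at 37C; DMSO served as baseline.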
row,SMILES,outcome
1,O=c1c(O)c(-c2ccc(O)c(O)c2)oc2cc(O)cc(O)c12,inactive
2,C[C@]12C=CC(=O)C=C1CC[C@@H]1[C@@H]2C(=O)C[C@@]2(C)[C@H]1CC[C@]2(O)C(=O)CO,inactive
3,Oc1ccc2c(c1)OC[C@@H](N1CCC(O)(c3ccc(F)cc3)CC1)[C@H]2O,inactive
4,CCOc1ccc2c(c1)C(C)=CC(C)(C)N2,inactive
5,CCc1c(C(=O)NN2CCCCC2)nn(-c2ccc(Cl)cc2Cl)c1-c1ccc(Br)cc1,inactive
